What all share (test): NCI-60 one-dose screen, 48 h (100 = growth as untreated, 0 = no growth, -100 = all killed)
Holding throughout (conditions): 10 µM unless noted

Assay [1] has as its system NCI-H23 lung.
The subject of assay [2] is NCI-H226 lung.
The subject of assay [3] is HOP-62 NSCLC.
Assay [4] relates to NCI-H460 lung.
The test system of assay [5] is HOP-92 NSCLC.
Assay [6] has as its system A549/ATCC NSCLC.
Assay [7] deals with 786-0 renal.
Assay [8] deals with COLO 205 colon.
The test system of assay [9] is DU-145 prostate.
The test system of assay [10] is K-562 leukemia.
In assay [11] the test system is MALME-3M melanoma.
In assay [12] the test system is MDA-MB-231 breast.
The subject of assay [13] is RXF 393 renal.
Assay [14] relates to SF-268 CNS.
The subject of assay [15] is SF-295 CNS.
Assay [16] deals with SF-539 CNS.
Assay [17] deals with UACC-257 melanoma.
The test system of assay [18] is M14 melanoma.
The subject of assay [19] is NCI-H522 lung.
The test system of assay [20] is NCI-H322M lung.

This is part of a sample that, as a whole, favours compounds with a hit. Of some 83,000 tested, about 20% had one in any assay.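 Cells were grown in 96-well plates and exposed to the test compound at a single concentration for 48 hours; results are reported as percent growth, with values below 10 considered active.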 A number with no mark means an inactive call. Calls of active or inactive are those of the source.

Regarding `NCCCNc1nc2ccc(Cl)cc2c2c(=O)c3cc(F)ccc3sc12`, the growth was 82.9% in assay [1]; 91.9% in assay [2]; 81.9% in assay [3]; -68.8% (active) in [4]; 30.3% in [5]; 58.2% in assay [6]. The growth in assay [7] is 72.7%; in [8] it was 31.9%; in assay [9], 24.4%; in assay [10], -38.7% (active); in assay [11] it was 103%; in assay [12], 3.44% (active). For the same compound, the growth in assay [13] was 62.3%; in assay [14] it was 53.2%; in assay [15], 103%; in [16] it was 70.7%; in assay [17] it was 98.3%; in assay [18], 55%.

Take `COc1cc(/C=C/C(=O)/C=C/c2cc(OC)c3c(c2OC)OCO3)c(OC)c2c1OCO2`: the growth is 33.2% in assay [1]; 73.9% in assay [2]; 72.8% in assay [3]; 23.5% in assay [4]; 74.1% in assay [5]; 55.1% in assay [6]. Moreover, the growth in [7] was 29%; in [8], 13.3%; in assay [9] it was 28.3%; in assay [10], 12.4%; in assay [11], 46.7%; in assay [12] it was 46%. Moreover, the growth is 16.6% in assay [13]; 48.7% in assay [14]; 89.7% in [15]; 29.4% in assay [16]; 54.1% in assay [17]; 31.7% in [18].

In the case of `NC1CCN(c2nc(Nc3cccc(C(F)(F)F)c3)c3c(=O)[nH]ccc3n2)CC1`, the growth is -58.9% (active) in assay [1]; -62.5% (active) in assay [2]; -58.8% (active) in assay [3]; -59.1% (active) in assay [4]; -61.5% (active) in assay [5]; -85.3% (active) in assay [19]. The growth was -52.2% (active) in assay [6]; -97.7% (active) in assay [7]; -61.1% (active) in assay [8]; 7.32% (active) in assay [9]; -48.7% (active) in assay [10]; -64.1% (active) in [11]. For the same compound, the growth in [12] was -62% (active); in [13] it was -93.6% (active); in assay [14], -46.2% (active); in assay [15] it was -56.7% (active); in assay [16], -96.5% (active); in assay [17], -74.6% (active). Besides, the growth in assay [18] was -95.2% (active).

In the case of `CCOC(=O)c1sc2ncc(-c3ccc(OC)cc3)n2c1C`, the growth in [1] is 85.9%; in assay [2] it was 84.3%; in [3] it was 91.4%; in assay [4] it was 103%; in [5], 92.6%; in assay [19], 74.7%. The growth was 104% in [6]; 106% in assay [7]; 105% in assay [8]; 105% in [9]; 91.2% in assay [10]; 101% in assay [11]. For the same compound, the growth in [12] is 92.4%; in [13], 111%; in [14] it was 98.1%; in assay [15], 96.4%; in assay [16], 91.8%; in assay [17], 105%. In addition, the growth in assay [18] is 95.3%.

As to `NCCCNc1nc2ccccc2c2c(=O)c3cc(F)cc(F)c3sc12`, the growth was 92.5% in assay [2]; 78.9% in assay [3]; -75.1% (active) in assay [4]; 36% in assay [5]; 92.7% in [19]; 78.1% in [6]. Moreover, the growth in [7] was -88.8% (active); in assay [8] it was 63.6%; in [9], 73.4%; in assay [10], -42.9% (active); in assay [11] it was 73.6%; in assay [12] it was 18.2%. Further, the growth was 63.6% in assay [13]; 81.7% in assay [14]; 105% in assay [15]; -92.3% (active) in assay [16]; 100% in assay [17]; -85.2% (active) in assay [18].

On to `O=c1c2cc(C(F)(F)F)ccc2sc2c(NCCCNCCO)nc3ccccc3c12`, for which the growth in [2] is 75.7%; in assay [20] it was 58.5%; in assay [3], 40.7%; in assay [4] it was -82.3% (active); in assay [5], 27.9%; in assay [19] it was -22.2% (active). In addition, the growth in assay [6] is -29.6% (active); in assay [7] it was 43%; in assay [8] it was -53.2% (active); in assay [9] it was -71.6% (active); in assay [10], -47.1% (active); in [11], 75.2%. Besides, the growth in [12] was -58.7% (active); in [13] it was 42.6%; in [14], 36.6%; in assay [15] it was 42.7%; in assay [16], -79.1% (active); in assay [17], 92%. Also, in [18], the growth is -38.9% (active).

`COc1ccc(C2C(C#N)=C(N)Oc3c2sc2c(C)cccc32)cc1` (centres undefined): the growth in [2] is 13.5%; in assay [20] it was 48.2%; in assay [3], 40.8%; in assay [4], 7.35% (active); in [5], 80%; in [19] it was 21.5%. The growth in [6] was 28.4%; in [7], 27.8%; in assay [8], 0.625% (active); in assay [9], 22.4%; in [10], 6.98% (active); in assay [11] it was 62.5%. Further, the growth is 16.6% in assay [12]; -11.7% (active) in assay [13]; 49.6% in assay [14]; 3.47% (active) in [15]; -16.8% (active) in [16]; 72.1% in assay [17]. Moreover, the growth in [18] was 8.58% (active).

For `c1ccc2cc(C[n+]3ccn(CCCCCCn4cc[n+](Cc5ccc6ccccc6c5)c4)c3)ccc2c1`, the growth in assay [2] is 69.6%; in assay [20], 76.2%; in [3], 55.8%; in assay [4], 24.6%; in [5], 59.9%; in [19], 33.1%. The growth was 38.6% in assay [6]; 83.6% in [7]; 27.9% in assay [8]; 65.9% in assay [9]; 28.3% in assay [10]; 11.2% in [11]. In addition, the growth in [12] is 84.1%; in [13], 87.4%; in [14], 55.6%; in assay [15], 48.3%; in [16], 56.3%; in assay [17], 61.9%. In assay [18], the growth was 69.9%.
